Screening results as filed in PubChem BioAssay.
TLR9-MyD88 inh = TLR9-MyD88 interaction inhibition; Q9NR96+Q99836; inhibition, % at 4.98 µM; 340,000 compounds, 0.21% hits; CHO BLA complementation TLR9-MyD88, CCF4 FRET ratio;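 active = inhibition above the mean over all tested compounds plus 3 SD, cut at about 21% in these data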;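 also: 0% = DMSO only wells and 100% = clavulanate BLA inhibitor control wells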
ABHD5-PLIN5 inh = inhibitors of human ABHD5-perilipin-5 interaction | Split G. princeps luciferase complementation, luminescence, 4 h | AID 602281 | 360,000 compounds, 0.78% hits | inhibition, % at 4 µM | Q00G26+Q8WTS1;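 active = inhibition above the mean inhibition across every tested compound plus 3 SD, cut at about 22% in these data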;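 also: 0% = DMSO only wells and the 100% control is not disclosed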
rCAG RNA binder = r(CAG) repeat RNA binding; TO-PRO-1 dye displacement fluorescence; inhibition, % at 3 µM; AID 651821; 370,000 compounds, 1.3% hits;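 active = inhibition above the plate cutoff, the mean of all test compounds on that plate plus 3 SD, cut at about 35% in these data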;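 also: 0% = DMSO alone and 100% = 100 µM mitoxantrone as full dye displacement; higher means more dye released from RNA so lower well fluorescence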
NOD2-RIPK2 inh = blocks binding of human NOD2 to RIPK2. CHO BLA complementation NOD2-RIPK2, CCF4 ratio. inhibition, % at 4.98 µM. 360,000 compounds, 0.38% hits; in the data active = inhibition above about 21%;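 also: 0% = vehicle only and 100% = reference blocker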
Target sequence (O43353 whole entry, looked up): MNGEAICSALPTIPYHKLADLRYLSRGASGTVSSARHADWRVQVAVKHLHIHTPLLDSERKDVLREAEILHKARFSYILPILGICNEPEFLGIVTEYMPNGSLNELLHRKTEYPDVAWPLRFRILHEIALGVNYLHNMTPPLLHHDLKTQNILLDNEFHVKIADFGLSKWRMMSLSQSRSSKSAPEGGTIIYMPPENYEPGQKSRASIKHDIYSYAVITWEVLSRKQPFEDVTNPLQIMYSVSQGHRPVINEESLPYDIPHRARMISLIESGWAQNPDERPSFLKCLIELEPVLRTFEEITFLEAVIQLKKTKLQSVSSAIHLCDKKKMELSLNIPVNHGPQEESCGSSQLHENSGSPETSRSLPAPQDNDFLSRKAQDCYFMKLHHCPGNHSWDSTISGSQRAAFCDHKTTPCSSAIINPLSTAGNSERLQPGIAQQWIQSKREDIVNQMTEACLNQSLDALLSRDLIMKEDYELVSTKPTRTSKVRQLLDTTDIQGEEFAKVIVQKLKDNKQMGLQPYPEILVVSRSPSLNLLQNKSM
PRMT1 FP inh = blocks human protein arginine methyltransferase 1; inhibition, % at 2.79 µM; recombinant PRMT1, activity-based probe fluorescence polarization; AID 652257; 370,000 compounds, 1.3% hits; Q99873;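 active = inhibition above about 21% made by adding two undisclosed values, limit read from the data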
TLR4-MyD88 BLA = blocks binding of human TLR4 to MyD88. AID 861. O00206+Q99836. HeLa CL3-4 TLR4/MyD88 BLA complementation, FRET ratio. inhibition, % at 8.4 µM. 200,000 compounds, 0.18% hits; in the data active = inhibition above about 25%;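 also: 0% = vehicle and 100% = reference inhibitor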
Active calls of the source: *; . = not tested or not shown. Most compounds without a hit are left out; they make up all but 3.3% or so of the library.

SMILES | TLR9-MyD88 inh | ABHD5-PLIN5 inh | rCAG RNA binder | NOD2-RIPK2 inh | PRMT1 FP inh | TLR4-MyD88 BLA
NC(=O)c1ccc(SCC(=O)OCC(=O)N2CCN(C(=O)c3ccco3)CC2)c([N+](=O)[O-])c1 | 7.0 | 13.7 | 7.5 | -1.4 | 22.1* | .
CCOCCCn1c(=NC(=O)c2cccs2)c(C#N)cc2c(=O)n3cccc(C)c3nc21 | -17.4 | 4.5 | 0.8 | -29.7 | 0.0 | .
COc1ccc(OCc2nnc(SCC(=O)N(C)Cc3ccccc3)n2N)cc1 | -8.3 | 0.6 | -4.6 | 2.2 | 21.4* | 1.9
Cc1ccc2c(c1)N(C(=O)CSc1nncn1C)C(C)(C)c1ssc(=S)c1-2 | -4.4 | 5.6 | -2.3 | 4.2 | 29.2* | -5.2
COc1ccc(C(CNC(=O)c2cccc(S(=O)(=O)N3CCc4ccccc43)c2)N(C)C)cc1 (configuration not stated) | -9.2 | -1.4 | 9.5 | 2.5 | -0.9 | .
CN(CC(=O)Nc1ccccc1C(F)(F)F)C(=O)CN1C(=O)C2CCCCC2C1=O (configuration not stated) | 7.6 | 9.1 | -1.4 | 4.7 | 2.5 | .
CC(CC(=O)Nc1nnc(CC(C)(C)C)s1)c1ccccc1 (configuration not stated) | -0.2 | -2.4 | 2.6 | -10.7 | 8.2 | .
O=C(Cc1ccc(Br)cc1)Nc1ccc2[nH]ncc2c1 | -5.5 | -1.8 | -0.7 | -7.8 | 1.1 | .
OCc1ccccc1SSc1ccccc1CO | . | 48.4* | -5.0 | 0.1 | 106.0* | .
S=C(Nc1ccc(N2CCOCC2)cc1)Nc1ccc2nc(-c3ccco3)c(-c3ccco3)nc2c1 | 5.7 | 1.6 | -12.6 | 4.8 | 42.9* | -4.7
CC(=O)c1cnc(-c2ccccn2)s1 | 4.4 | -3.0 | 1.1 | -2.6 | 21.5* | 6.6
CC(O)(c1ccc(F)c(F)c1)c1nc(-c2ccoc2)cs1 (configuration not stated) | . | 22.2* | 7.7 | -3.6 | -1.9 | .
O=[N+]([O-])c1ccc2c(c1)N([O-])C1(CCCCC1)[N+]2=O | . | . | 35.0* | . | 14.3 | .
S=c1[nH]nc(-c2cccc(Cl)c2)n1/N=C/c1ccc(-c2ccccc2Br)o1 | -9.8 | -4.7 | 3.2 | 3.7 | -1.2 | .
COc1ccc(S[C@]2(C(=O)N3CCCC3)CC(=O)N(c3ccsc3)[C@@H]2c2ccc(OC)cc2)cc1 | . | . | 7.0 | . | 1.7 | .
O=C(COc1cccc(F)c1)Nc1nc(-c2ccncc2)cs1 | -6.3 | -5.6 | 17.6 | -0.7 | 0.8 | .
CCCS(=O)(=O)c1cn2cccc(N)c2c1S(=O)(=O)CCC | 7.8 | 13.9 | 16.0 | 8.6 | 33.0* | 15.5
COc1ccc2cc(/C=C3\SC(=S)NC3=O)c(N3CCOCC3)nc2c1 | -2.4 | 1.4 | 64.5* | 0.4 | -1.4 | 3.3
COC(=O)c1ccc(C)c(NC(=O)CCSc2ccc(C)cc2)c1 | -8.2 | -8.1 | -2.0 | -5.6 | -3.9 | -1.6
O=C(CN1C(=O)S/C(=C\c2ccccc2F)C1=O)Nc1ccccc1O | -5.4 | 4.5 | 19.6 | 1.1 | 21.7* | .
CCOC(=O)C1=C(c2ccccc2)OC(N)=C(C#N)C1c1ccc(Cl)s1 (configuration not stated) | -2.6 | 15.7 | 4.2 | 11.0 | 1.5 | 5.8
Nc1ccccc1Sc1nc2ccccc2[nH]1 | 6.3 | -7.7 | 11.8 | -6.8 | 52.0* | 7.3
CCOC(=O)C1=CCC(c2ccccc2C(F)(F)F)N(S(=O)(=O)c2ccc(C)cc2)C1 (configuration not stated) | . | -4.0 | -0.5 | -5.7 | 2.6 | .
Cn1c(SCC(=O)N2CCCC2=O)nc2ccccc21 | 13.4 | 1.0 | 0.7 | -2.1 | -2.1 | 2.2
CCOC(=O)c1ccc(N2C(=O)c3n[nH]c(C)c3C2c2ccco2)cc1 (configuration not stated) | 3.0 | 1.5 | 1.5 | -11.2 | -3.4 | 2.7
SMILES | TLR9-MyD88 inh | ABHD5-PLIN5 inh | rCAG RNA binder | NOD2-RIPK2 inh | PRMT1 FP inh | TLR4-MyD88 BLA
Cc1ccc2c(c1)/C(=N/OS(=O)(=O)c1ccccc1)CCS2 | -0.3 | -8.9 | 1.5 | -6.6 | 0.3 | 4.8
O=C(O)c1cc(-c2ccco2)nc2ccccc12 | 3.7 | 9.8 | 14.2 | -0.5 | 23.5* | 10.4
Cc1ccc(/C=C/C(=O)Nc2ccc(S(=O)(=O)Nc3onc(C)c3C)cc2)cc1 | -0.5 | 3.9 | 68.4* | -3.2 | -0.6 | .
Cn1c(=O)c2c(nc3n2CC(O)CN3c2ccc(O)cc2)n(C)c1=O (configuration not stated) | -4.9 | 2.6 | 1.7 | -5.5 | 2.8 | .
O=C1C(C2=C(O)c3ccccc3C2=O)=Nc2ccccc21 | -0.5 | -21.6 | 44.1* | -9.0 | 21.3* | -0.5
COc1cccc(C2C(C#N)=C(N)Oc3cc(C)n(Cc4ccco4)c(=O)c32)c1 (configuration not stated) | 5.2 | 22.3* | 11.1 | -0.3 | 10.2 | 4.8
Oc1ccc(Nc2nc(-c3ccccc3O)nc3ccccc23)cc1 | 2.4 | -1.1 | 43.4* | 9.8 | 0.9 | .
CC1(C)Nc2ccc(O)cc2-c2c1ssc2=S | 6.3 | -18.9 | 9.9 | 0.2 | 22.1* | 6.0
Cc1ccc(C(=O)/C=C/c2ccccc2)o1 | -15.4 | 15.4 | -2.5 | 3.6 | 0.4 | 10.6
O=C(NC1CCCCC1)C(c1ccc(C(F)(F)F)cc1)n1c(=O)c(-c2ccccc2)nc2ccccc21 (configuration not stated) | . | -1.3 | 0.7 | -2.0 | 0.8 | .
CCCOP(=O)(c1ccc(N(C)C)cc1)C(O)c1ccc(N(C)C)cc1 (configuration not stated) | 1.9 | 6.0 | -4.9 | -1.5 | 10.6 | .
Cc1ccc(N2C(=O)[C@@H]3[C@H](C2=O)[C@H]2C=CC=NN2[C@@H]3C(=O)Nc2ccccc2)cc1 | -3.9 | 6.1 | 17.6 | 6.4 | 2.0 | .
CN(C)CCNC(=O)COc1ccc(C23CC4CC(CC(C4)C2)C3)cc1 | 0.7 | 23.0* | -2.8 | 7.5 | 1.9 | -3.0
O=C(COc1ccc(F)cc1)Nc1nnc(S(=O)(=O)N2CCCC2)s1 | 7.2 | -7.4 | 18.7 | 0.2 | 0.6 | .
Cc1nnc(N2C(=O)C(O)=C(C(=O)c3ccco3)C2c2ccc(C(C)C)cc2)s1 (configuration not stated) | 3.6 | -1.5 | 20.9 | -0.5 | 9.8 | -5.5
O=C(OCC(=O)N1CCN(C(=O)c2ccco2)CC1)c1cc(-c2ccco2)nc2ccccc12 | 2.0 | 23.9* | . | -14.4 | . | 10.7
O=C(O)/C=C\C(=O)Nc1ccccc1C(=O)N1CCN(c2ccc(Cl)cc2)CC1 | 4.4 | -0.1 | -1.6 | -4.5 | 23.9* | 5.7
CCc1ccccc1N1C(=O)CC(Sc2nccc(C)n2)C1=O (configuration not stated) | -7.5 | 4.8 | -1.6 | 2.3 | 13.8 | .
Fc1ccc(-c2n[nH]c(=S)c3ccccc23)cc1 | 4.8 | 2.1 | -3.2 | 2.8 | 1.6 | -5.8
Cc1cc2c(c(=O)n1Cc1cccnc1)C(c1ccccc1)C(C#N)=C(N)O2 (configuration not stated) | 0.3 | -2.0 | -0.2 | 0.7 | -4.1 | 8.0
Cc1c(NC(=O)CN2CCN(c3ccc(O)cc3)CC2)c(=O)n(-c2ccccc2)n1C | 3.3 | 1.1 | -0.2 | 4.5 | 22.9* | 6.6
Cc1ccc(S(=O)(=O)N(C)C)cc1NC(=O)C(C)OC(=O)/C=C/c1cccs1 (configuration not stated) | 1.0 | -2.3 | -2.6 | 2.4 | -0.8 | .
